Inconclusive results are not listed. The source made the active and inactive calls. Calls come from the whole dose curve.
Assay: Cytotoxicity counterscreen for inhibitors of SARS-CoV-2 cell entry (AID 1645845); note: nearly all actives have a fitted effect of over 50% in size; for activity change, negative = cytotoxicity: % is set by controls: 0 for no effect and ±100 for the full control effect
Conditions: cell viability (SARS-CoV-2 entry assay cells); series mostly up to 57.1 µM; activity change, negative = cytotoxicity: at the top concentration
Summary of the method: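 ATP-content luminescence (ATPLite 1step, 15 min RT) read after 48 h compound exposure of Expi293F cells stably expressing human ACE2; normalized to cells-only wells and media-only wells.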
Potency is the fitted concentration of half-maximal effect.

Structure (SMILES)	Potency	activity change, negative = cytotoxicity	outcome
COc1cc(/C=C/C(=O)CC(=O)/C=C/c2ccc(O)c(OC)c2)ccc1O	31.6 µM (active)	–	–
CON(C)C(=O)N1N=C(c2cc(F)ccc2F)S[C@@]1(CCCN)c1ccccc1	–	-42.1% (inactive)	–
CCC(=O)OCC(=O)C1(OC(=O)CC)C(C)CC2C3CCC4=CC(=O)C=CC4(C)C3(F)C(O)CC21C (stereo not given)	–	-15% (inactive)	–
CN(CCOc1ccc(C[C@H](Nc2ccccc2C(=O)c2ccccc2)C(=O)O)cc1)c1ccccn1	inactive	–	–
CN1C(=O)[C@@H](NC(=O)c2cc(Cc3ccccc3)on2)COc2ccccc21	–	-27.7% (inactive)	–
CC1(C)CC(O)CC(C)(C)N1O	–	–	inactive
Cn1cc(/C=C2\C(=O)Nc3cccnc32)c2ccccc21	–	0.415% (inactive)	–
CCc1ccc(N(CC(C)C)S(=O)(=O)c2ccc(OCC3CCOCC3)c(CO)c2)cc1	–	-29.2% (inactive)	–
Clc1ccc(-c2nc3sccn3c2/C=N/OCc2ccc(Cl)c(Cl)c2)cc1	–	-10% (inactive)	–
Nc1ccn([C@@H]2C(F)=C(CO)[C@@H](O)[C@H]2O)c(=O)n1	–	-5.75% (inactive)	–
Cc1c[nH]c2ncnc(N3CCC(CN)(C(=O)Nc4cccc(OC(=O)N(C)C)c4)CC3)c12	–	3.66% (inactive)	–
CC1(C)C(=O)N(c2ccc(C#N)c(C(F)(F)F)c2)C(=S)N1Cc1ccc(-c2cn[nH]n2)cc1	–	-13.1% (inactive)	–
C[C@H]1[C@H](C)CC[C@]2(C(=O)O)CC[C@]3(C)C(=CC[C@@H]4[C@@]5(C)CC[C@H](O)C(C)(C)[C@@H]5CC[C@]43C)[C@H]12	–	–	inactive
C[C@H]1[C@H](C)CC[C@]2(C(=O)O)CC[C@]3(C)C(=CC[C@@H]4[C@@]5(C)C[C@@H](O)[C@H](O)[C@@](C)(CO)[C@@H]5CC[C@]43C)[C@H]12	–	–	inactive
CN1CCN(c2ncc(-c3cc(Cl)cc(Cl)c3Cl)c(N)n2)CC1	–	-13.2% (inactive)	–
C[C@H]1CC2[C@@H]3CCC4=CC(=O)C=C[C@]4(C)[C@@]3(F)[C@@H](O)C[C@]2(C)[C@@]1(O)C(=O)CO (stereo not given in full)	–	-22.2% (inactive)	–
CC1=C(/C=C/C(C)=C/C=C/C(C)=C/C=C/C=C(C)/C=C/C=C(C)/C=C/C2=C(C)CCCC2(C)C)C(C)(C)CCC1	–	-3.66% (inactive)	–
O=C(NCc1ccccc1)c1csc(Nc2ccncn2)n1	–	–	inactive

Assay: Primary qHTS to identify inhibitors of SARS-CoV-2 cell entry (AID 1645846); note: nearly all actives have a fitted effect of over 45% in size
Conditions: SARS-CoV-2 pseudovirus cell entry assay, luminescence; activity change, negative = inhibition: at 57.1 µM (top of the series) unless noted
Summary of the method: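 Inhibition of spike-mediated entry was scored in human ACE2-transfected Expi293F cells. Particles were MLV-pseudotyped with Wuhan-Hu-1 S carrying a 19-aa C-terminal deletion; signal was luciferase after two days, scaled between spike PP and fusion-protein-free PP.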

Structure (SMILES)	activity change, negative = inhibition	Potency	outcome
CON(C)C(=O)N1N=C(c2cc(F)ccc2F)S[C@@]1(CCCN)c1ccccc1	-86.6%	–	–
CCC(=O)OCC(=O)C1(OC(=O)CC)C(C)CC2C3CCC4=CC(=O)C=CC4(C)C3(F)C(O)CC21C (stereo not given)	-47%	–	–
Nc1nccc2c1ncn2[C@@H]1C=C(CO)[C@@H](O)[C@H]1O	-51.3%	–	–
Cc1cc(O)c(-c2ccc([C@@H](C)CN)cc2)c2c1[nH]c(=O)c1sccc12	-4.37%	–	–
CCC(=C/[C@H](C)C/C=C/C(C)=C/[C@@H](C)C(=O)[C@@H](C)[C@H](O)[C@@H](C)C/C(C)=C/C(=O)O)/C=C/[C@@H]1OC(=O)C=C[C@@H]1C	-94.2%	–	–
C=C1CC[C@@H]2[C@](C)(CO)[C@H](O)CC[C@@]2(C)[C@@H]1C/C=C1/C(=O)OC[C@H]1O	–	25.1 µM (active)	–
N#Cc1cc2cc(CN3CCC(Nc4ncnc5sc(CC(F)(F)F)cc45)CC3)c(O)cc2n1Cc1cn[nH]c1	–	17.8 µM (active)	–
CC1(C)CC(O)CC(C)(C)N1O	-11.7%	–	–
O=C(NCc1ccc(S(=O)(=O)c2cccc(C(F)(F)F)c2)cc1)c1cnc2[nH]ncc2c1	-97.3%	–	–
CC(C)Nc1cc(-c2c[nH]c(C(=O)N[C@H](CO)c3cccc(Cl)c3)c2)c(Cl)cn1	–	31.6 µM (active)	–
Cn1cc(/C=C2\C(=O)Nc3cccnc32)c2ccccc21	-43.1%	–	–
Cc1ccc(S(=O)(=O)Nc2cc(C(F)(F)F)ccc2C(=O)Nc2nc(-c3ccccc3)cs2)cc1	–	8.91 µM (active)	–
CCc1ccc(N(CC(C)C)S(=O)(=O)c2ccc(OCC3CCOCC3)c(CO)c2)cc1	-88.5%	–	–
Clc1ccc(-c2nc3sccn3c2/C=N/OCc2ccc(Cl)c(Cl)c2)cc1	-8.8%	–	–
COC1=C(OC)C(=O)C(C/C=C(\C)CC/C=C(\C)CC/C=C(\C)CC/C=C(/C)CC/C=C(\C)CC/C=C(\C)CC/C=C(\C)CC/C=C(\C)CC/C=C(\C)CCC=C(C)C)=C(C)C1=O	-14.5%	–	–
O=C1NC(=O)[C@@H](c2cn3c4c(cccc24)CCC3)[C@@H]1c1c[nH]c2ccccc12	-73.3%	–	–

Structure (SMILES)	activity change, negative = inhibition	Potency	outcome
CN1CCCN(C(=O)c2cccc(-c3ccc(/C=C4/C(=O)Nc5ccc(Cl)cc54)o3)c2)CC1	–	1 µM (active)	–
Nc1nc(N)c2nc(-c3cccc(Cl)c3)c(N)nc2n1	1.13%	–	–
CCNCCc1ccc(CN(CC)c2cc(OC)ccc2[C@@H]2CCc3cc(O)ccc3C2)cc1	–	31.6 µM (active)	–
NS(=O)(=O)c1ccc(S(=O)(=O)Nc2cccc3c(Cl)c[nH]c23)cc1	-3.77%	–	–
Nc1ccn([C@@H]2C(F)=C(CO)[C@@H](O)[C@H]2O)c(=O)n1	-76.2%	–	–
COc1cc(OC)c(/C=C/S(=O)(=O)Cc2ccc(OC)c(NCC(=O)O)c2)c(OC)c1	-75.7%	–	–
Fc1ccc(-c2csc3ncnc(NCc4ccc5c(c4)OCO5)c23)cc1	–	10 µM (active)	–
C[C@H]1[C@H](C)CC[C@]2(C(=O)O)CC[C@]3(C)C(=CC[C@@H]4[C@@]5(C)CC[C@H](O)C(C)(C)[C@@H]5CC[C@]43C)[C@H]12	0.662%	–	–
C[C@H]1[C@H](C)CC[C@]2(C(=O)O)CC[C@]3(C)C(=CC[C@@H]4[C@@]5(C)C[C@@H](O)[C@H](O)[C@@](C)(CO)[C@@H]5CC[C@]43C)[C@H]12	–	–	inactive
O=C(NO)c1cnc(NC2(c3ccccc3)CC2)nc1	–	–	inactive
CCN(CC)CCNC(=O)c1c(C)[nH]c(/C=C2/C(=O)Nc3ccc(-c4csc(-c5ccccc5)n4)cc32)c1C	–	22.4 µM (active)	–
C[C@H]1CC2[C@@H]3CCC4=CC(=O)C=C[C@]4(C)[C@@]3(F)[C@@H](O)C[C@]2(C)[C@@]1(O)C(=O)CO (stereo not given in full)	–	–	inactive
CC(C)(C)C[C@H]1N[C@@H](C(=O)NC2CCC(O)CC2)[C@H](c2cccc(Cl)c2F)[C@@]12C(=O)Nc1cc(Cl)ccc12 (stereo not given in full)	–	28.2 µM (active)	–
CN(C)CCNC(=O)NC[C@H]1CC[C@@H]2[C@H](O1)c1cc(C(F)(F)F)ccc1N[C@H]2c1ccccc1	–	25.1 µM (active)	–
CC1=C(/C=C/C(C)=C/C=C/C(C)=C/C=C/C=C(C)/C=C/C=C(C)/C=C/C2=C(C)CCCC2(C)C)C(C)(C)CCC1	-16.6%	–	–
CCCCN(CCCC)C(=O)CN1C[C@H](c2ccc3c(c2)OCO3)[C@@H](C(=O)O)[C@@H]1c1ccc(OC)cc1	-74.4%	–	–

— PubChem BioAssay (NCATS)
